The text below walks through data of PubChem BioAssay (NCATS).

Structures are written as SMILES. Inconclusive results are not listed. Values without a mark were called inactive. Activity calls are given as the source filed them. The call rests on the fitted dose curve; in most records, active means well fitted curve in the direction sought with a large enough effect; inconclusive means small, poorly fitted or top-dose-only effect, or another doubt; inactive means no such curve, though single readings can be large; an effect the other way counts as inactive or inconclusive.

Experiment [1] in a line: Quantitative highthroughput screen to assess conditional lethalithy of NOMO1 cells grown in RPMI1640 with untreated serum (RPMI+s) (AID 1963876). Further: nearly all actives have a fitted effect of over 35% in size.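 On viability: 100% = DMSO wells and 0% = empty wells without cells.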 The method, boiled down:
(§1)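 Each medium arm—HPLM with 10% dialyzed FBS, or RPMI1640 with 5 mM glucose and 10% untreated or dialyzed FBS—was screened against an 11-point, 3-fold compound titration for 48 h at 37 °C, with CellTiter-Glo luminescence as endpoint.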

Experiment [2] in a line: Quantitative highthroughput screen to assess conditional lethalithy of NOMO1 cells grown in RPMI1640 with dialyzed fetal bovine serum (RPMI+ds) (AID 1963877). Further: nearly all actives have a fitted effect of over 30% in size.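 On viability: series mostly up to about 46 µM; 100% = DMSO control wells and 0% = empty wells.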 The method, boiled down: as §1
Experiment [3] is described as follows: Quantitative highthroughput screen to assess conditional lethalithy of NOMO1 cells grown in Human Plasma-Like Medium with dialyzed fetal bovine serum (HPLM+ds) (AID 1963878). Further: nearly all actives have a fitted effect of over 35% in size.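 On viability: 100% = DMSO wells and 0% = empty wells on each plate.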 The method, boiled down:
as §1

Experiment [4] is described as follows: Quantitative highthroughput screen to assess conditional lethalithy of P12 Ichikawa cells grown in Human Plasma-Like Medium with dialyzed fetal bovine serum (HPLM+ds) (AID 1963879). Further: nearly all actives have a fitted effect of over 35% in size. On viability: series mostly up to about 46 µM. The following applies: Potency: viability. The method, boiled down: as §1
Experiment [5] can be described thus: Quantitative highthroughput screen to assess conditional lethalithy of P12 Ichikawa cells grown in RPMI1640 with untreated serum (RPMI+s) (AID 1963881). Further: nearly all actives have a fitted effect of over 35% in size.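 On viability: series mostly up to about 46 µM; 100% = DMSO wells and 0% = empty wells without cells.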 The following applies: Potency: viability. The method, boiled down: as §1
A short description of experiment [6]: Quantitative highthroughput screen to assess conditional lethalithy of SEM cells grown in Human Plasma-Like Medium with dialyzed fetal bovine serum (HPLM+ds) (AID 1963882). Further: nearly all actives have a fitted effect of over 35% in size. On viability: series mostly up to about 46 µM. The method, boiled down: as §1
The nature of experiment [7]: Cellular viability qHTS for adrenocortical cancer (ACC) cell line NCI-H295R (AID 1963990). Further: nearly all actives have a fitted effect of over 60% in size. The essentials: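 Compound titrations (up to 46 uM final) are applied to NCI-H295R cultures for 48 h at 37C. Viable cell number is estimated by CellTiter-Glo signal, normalised to DMSO and doxorubicin controls.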
Experiment [8] can be described thus: Quantitative highthroughput screen to assess conditional lethalithy of SEM cells grown in RPMI1640 with unreated serum (RPMI+s) (AID 1963883). Further: nearly all actives have a fitted effect of over 35% in size.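 On viability: 100% = DMSO wells and 0% = empty wells without cells.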 The essentials: as §1
Experiment [9] is described as follows: Quantitative highthroughput screen to assess conditional lethalithy of SEM cells grown in RPMI1640 with dialyzed fetal bovine serum (RPMI+ds) (AID 1963884). Further: nearly all actives have a fitted effect of over 35% in size.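 On viability: series mostly up to about 46 µM; 100% = DMSO control wells and 0% = empty wells without cells.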 The essentials: as §1
Experiment [10] is described as follows: Cellular viability qHTS for adrenocortical cancer (ACC) cell line SW-13 (AID 1963989). Further: nearly all actives have a fitted effect of over 65% in size.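 On activity (max response): cells grown in serum-free medium with ITS supplement; on the % scale 0 is the no-effect control and ±100 the full control effect.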 The following applies: SW-13 ACC cells viability, CellTiter-Glo, 48 h; activity (max response): stronger effect = lower value. The essentials: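 48 h treatment, SW-13 in ITS/DMEM serum-free; doses up to 46 uM; readout CellTiter-Glo luminescence; curve fit four-parameter logistic.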
(Quantitative high-throughput screening tests each substance at several concentrations.)

A short description of experiment [11]: Quantitative highthroughput screen to assess conditional lethalithy of P12 Ichikawa cells grown in RPMI1640 with dialyzed fetal bovine serum (RPMI+ds) (AID 1963880). Further: nearly all actives have a fitted effect of over 35% in size.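 On viability: 100% = DMSO wells and 0% = empty wells on each plate.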 The following applies: Potency: P12-Ichikawa viability. The method, boiled down: as §1
Potency means the concentration at half of the fitted maximal effect.

As to `Cc1c(C)c2c(c(C)c1O)CCC(C)(COc1ccc(CC3SC(=O)NC3=O)cc1)O2` (centres undefined), the Potency result in experiment [1], in [2], in experiment [3], in experiment [4], in experiment [5] and in [7] was “inactive” each time. Besides, the Potency in experiment [6] is 16600 nM (active).
Turning to `Cc1cccc(N(C)C(=S)Oc2ccc3ccccc3c2)c1`, the Potency entry in [1], in experiment [2], in experiment [3], in experiment [4], in experiment [5] and in [6] was “inactive” throughout. For the same compound, the Potency result in experiment [8], in experiment [9] and in experiment [7] was “inactive” in each case. In experiment [10], the activity (max response) was 2.38%.
For the compound `CC(C)(O)Cn1c(NC(=O)c2ccc(-c3cn[nH]c3)s2)nc2cc(CN3CCOCC3)ccc21`, the Potency is 4180 nM (active) in experiment [1]; 4180 nM (active) in experiment [2]; 2960 nM (active) in experiment [3]; 2350 nM (active) in [4]; 2350 nM (active) in [11]; 105 nM (active) in experiment [6]. For the same compound, the Potency in experiment [8] was 66.2 nM (active); in [9] it was 93.5 nM (active).
For `O=c1c(O)c(-c2cc(O)c(O)c(O)c2)oc2cc(O)cc(O)c12`, the Potency result in [1], in experiment [2], in experiment [3], in [4], in [11] and in experiment [6] was “inactive” in each case. In addition, the Potency entry in experiment [8] and in experiment [9] was “inactive” throughout. For the same compound, in experiment [10], the activity (max response) is -0.163%.
For the compound `CN(C)CCN(Cc1ccc(Cl)cc1)c1ccccn1`, the Potency result in [1], in [2], in experiment [3], in experiment [4], in [5] and in experiment [6] was “inactive” in each case. The Potency result in [8], in experiment [9] and in experiment [7] was “inactive” each time. Moreover, the activity (max response) in experiment [10] was -3.95%.
Regarding `CCN(C(=O)c1c(O)c2c(Cl)cccc2n(C)c1=O)c1ccccc1`, the Potency in experiment [1] is 1660 nM (active); in experiment [2], 2640 nM (active); in experiment [3] it was 1320 nM (active); in [4], 3320 nM (active); in [11] it was 1660 nM (active); in experiment [6] it was 590 nM (active). The Potency in [8] was 332 nM (active); in experiment [9], 418 nM (active); in experiment [10], 7940 nM (active).
Consider `CN1[C@@H]2CCC[C@@H]1CC(NC(=O)c1nn(C)c3ccccc13)C2` (some centres undefined), for which the Potency result in experiment [1], in experiment [2], in [3], in [4], in experiment [5] and in experiment [8] was “inactive” in each case. Moreover, in experiment [9], the Potency entry is “inactive”.
In the case of `CCOc1ccc(Cc2cc([C@@H]3O[C@H](CO)[C@@H](O)[C@H](O)[C@@H]3O)ccc2Cl)cc1`, the Potency entry in experiment [1], in [2], in experiment [3], in experiment [4], in [11] and in experiment [6] was “inactive” in each case. Also, the Potency result in experiment [8] and in [9] was “inactive” throughout.
`O=c1c(O)c(-c2ccc(O)cc2)oc2cc(O)cc(O)c12`: the Potency result in [1], in [2], in [3], in experiment [4], in experiment [11] and in experiment [6] was “inactive” in each case. In addition, the Potency result in experiment [7] is “inactive”. Moreover, in experiment [10], the activity (max response) was -9.76%.
With `CC(=O)N[C@@H]1[C@H](O[C@@H]2c3ccc(c(Cl)c3)Oc3cc4cc(c3O[C@H]3O[C@H](CO)[C@@H](O)[C@H](O)[C@H]3NC(=O)CCCCCCCC(C)C)Oc3ccc(cc3Cl)C[C@H]3NC(=O)[C@H](N)c5ccc(O)c(c5)Oc5cc(O)cc(c5)[C@H](NC3=O)C(=O)N[C@H]4C(=O)N[C@H]3C(=O)N[C@@H]2C(=O)N[C@@H](C(=O)O)c2cc(O)cc(O[C@H]4O[C@H](CO)[C@@H](O)[C@H](O)[C@H]4O)c2-c2cc3ccc2O)O[C@H](CO)[C@@H](O)[C@@H]1O`, the Potency result in [1], in experiment [2], in [3], in experiment [4], in [5] and in experiment [6] was “inactive” throughout. In addition, the Potency result in [8] and in experiment [9] was “inactive” in each case.
With `CC1=C(CC(=O)O)c2cc(F)ccc2C1=Cc1ccc(S(C)=O)cc1` (centres undefined), the Potency entry in [1], in experiment [2], in experiment [3], in [4], in experiment [5] and in experiment [6] was “inactive” each time. Further, the Potency entry in [8] and in experiment [7] was “inactive” throughout. The activity (max response) in experiment [10] was 10.2%.
In the case of `CCOc1cc2ncc(C#N)c(Nc3ccc(F)c(Cl)c3)c2cc1NC(=O)C=CCN(C)C`, the Potency was 16600 nM (active) in experiment [1]; 7430 nM (active) in experiment [2]; 4690 nM (active) in experiment [3]; 3720 nM (active) in experiment [4]; 5260 nM (active) in [5]; 1320 nM (active) in experiment [6]. For the same compound, the Potency in experiment [8] was 418 nM (active); in experiment [9], 743 nM (active).
Consider `CO[C@H]1C(=O)[C@]2(C)[C@@H](OC)C[C@H]3OC[C@@]3(OC(C)=O)[C@H]2[C@H](OC(=O)c2ccccc2)[C@]2(O)C[C@H](OC(=O)[C@H](O)[C@@H](NC(=O)OC(C)(C)C)c3ccccc3)C(C)=C1C2(C)C`, for which the Potency was 13.2 nM (active) in experiment [1]; 13.2 nM (active) in [2]; 2.1 nM (active) in experiment [3]; 14.8 nM (active) in [5]; 4.2 nM (active) in experiment [8]; 7.9 nM (active) in experiment [7].
As to `CC(C)(C)OC(=O)N[C@H]1CCCCCC=C[C@@H]2C[C@@]2(C(=O)NS(=O)(=O)C2CC2)NC(=O)[C@@H]2C[C@@H](OC(=O)N3Cc4cccc(F)c4C3)CN2C1=O`, the Potency entry in experiment [1], in experiment [2], in [3], in [11], in [5] and in experiment [6] was “inactive” each time. For the same compound, the Potency result in experiment [8], in experiment [9] and in experiment [7] was “inactive” in each case. Further, the activity (max response) in experiment [10] is 8.79%.
In the case of `O=C(N[C@H](CO)[C@H](O)c1ccc([N+](=O)[O-])cc1)C(Cl)Cl`, the Potency result in experiment [1], in experiment [2], in experiment [3], in experiment [6], in experiment [8] and in experiment [9] was “inactive” in each case. The Potency result in experiment [7] was “inactive”. In addition, the Potency in experiment [5] was 20900 nM (active). Besides, the activity (max response) in experiment [10] is -5.45%.
Consider `CC1=C(C(=O)O)N2C(=O)[C@@H](NC(=O)C(N)c3ccccc3)[C@H]2SC1` (some centres undefined), for which the Potency result in experiment [1], in experiment [2], in experiment [3], in experiment [11], in experiment [5] and in experiment [6] was “inactive” each time. Also, the Potency entry in experiment [8] and in [9] was “inactive” each time.
As to `O=C1NCCc2[nH]c(-c3ccncc3)cc21`, the Potency is 18700 nM (active) in [1]; 20900 nM (active) in experiment [2]; 18700 nM (active) in experiment [3]; 14800 nM (active) in [11]; 14800 nM (active) in experiment [5]; 13200 nM (active) in experiment [6]. The Potency is 13200 nM (active) in experiment [8], 14800 nM (active) in experiment [9], 7940 nM (active) in experiment [10] and 7080 nM (active) in [7].
Regarding `O=C(NCCCCN1CCOCC1)c1cc2ccccc2o1`, the Potency entry in [1], in [2], in experiment [3], in experiment [11], in [5] and in experiment [6] was “inactive” each time. Besides, the Potency entry in experiment [8], in experiment [9] and in experiment [7] was “inactive” each time. Moreover, in experiment [10], the activity (max response) is 10.7%.
